From PubChem BioAssay (EPA / NIEHS)
Values joined by “and” are separate entries in the source; they are usually repeats but may differ in a detail not shown here. Equal entries are not always repeated. Records with an inconclusive call do not appear. Some compounds were tested as several samples or in several runs, with calls that do not always agree. Active and inactive are the calls of the source. Rule for the calls: active = hit-call score of the fitted dose curve at least 0.9, where 1 is the maximum; inconclusive = response in the unintended direction; inactive = score below 0.9.

These compounds were tested against human Retinoid X Receptor beta (RXRb), RXRB (gene 6257) (UniProt P28702) (assay: ATG_RXRb_TRANS: Attagene TRANS-FACTORIAL HepG2 Assay for human Retinoid X Receptor beta (RXRb) (AID 2283013)).
Experimental: ATG_TRANS is a cell-based, multiplexed-readout assay that uses HepG2, a human liver cell line, with measurements taken at 24 hours after chemical dosing in a 24-well plate.ATG_RXRb_TRANS is one of 30 assay component(s) measured or calculated from the ATG_TRANS assay. It is designed to make measurements of mRNA induction, a form of inducible reporter, as detected with fluorescence intensity signals by Reverse transcription polymerase chain reaction (RT-PCR) and Capillary electrophoresis technology.Data from the assay component ATG_RXRb_TRANS was analyzed into 1 assay endpoint. This assay endpoint, ATG_RXRb_TRANS, was analyzed in the positive analysis fitting direction relative to DMSO as the negative control and baseline of activity. Using a type of inducible reporter, measures of mRNA for gain-of-signal activity can be used to understand the reporter gene at the transcription factor-level as they relate to the gene RXRB. Furthermore, this assay endpoint can be referred to as a primary readout, because this assay has produced multiple assay endpoints where this one serves a reporter gene function. To generalize the intended target to other relatable targets, this assay endpoint is annotated to the nuclear receptor intended target family, where the subfamily is non-steroidal.
Human liver HepG2 cells are transiently transfected with multiple reporter transcription units (MRTUs) in 6-well plates using FuGene 6 reagent (Roche; 3 ml FuGene/1 mg DNA). The MRTU constructs are regulated by a cis-regulating element (promoter). […] A major difference between the CIS and TRANS system is that in CIS activities of endogenous TFs are measured, whereas the TRANS assay evaluates changes in activities of exogenous, chimeric NR-Gal4 proteins. […] At the end of 24 hour incubation, total RNA was isolated using TriZol reagent (Invitrogen). The isolated RNA is then reverse-transcribed using oligo(dT) primer and Mo-MLV reverse transcriptase (Invitrogen) with DNAse I (Ambion) treatment for 30 min. The one-tenth of the produced cDNA was amplified by PCR using Taq DNA polymerase (Invitrogen) and two reporter sequence-specific primers. The PCR products were fluorescently labeled by primer extension with 6-arboxyfluorescein (6-FAM) 5'-labeled reporter sequence-specific primer (2 min at 95 C, 20 s at 68 C and 10 min at 72 C) and these products were digested with 5U of HpaI (New England Biolabs) for 2h at 37 C. The fragments were purified using Qiaquick PCR columns (Qiagen), analyzed on an ABI 3130xL genetic analyzer (Applied Biosystems) with peak positions identified by using a set of X-rhodamine (ROX)-labeled MapMarker1000 molecular weight standards (BioVentures). The raw capillary electrophoresis data was processed using Attagraph software (Attagene).

Chain of human Retinoid X Receptor beta (RXRb), RXRB (gene 6257) (P28702 whole entry, looked up): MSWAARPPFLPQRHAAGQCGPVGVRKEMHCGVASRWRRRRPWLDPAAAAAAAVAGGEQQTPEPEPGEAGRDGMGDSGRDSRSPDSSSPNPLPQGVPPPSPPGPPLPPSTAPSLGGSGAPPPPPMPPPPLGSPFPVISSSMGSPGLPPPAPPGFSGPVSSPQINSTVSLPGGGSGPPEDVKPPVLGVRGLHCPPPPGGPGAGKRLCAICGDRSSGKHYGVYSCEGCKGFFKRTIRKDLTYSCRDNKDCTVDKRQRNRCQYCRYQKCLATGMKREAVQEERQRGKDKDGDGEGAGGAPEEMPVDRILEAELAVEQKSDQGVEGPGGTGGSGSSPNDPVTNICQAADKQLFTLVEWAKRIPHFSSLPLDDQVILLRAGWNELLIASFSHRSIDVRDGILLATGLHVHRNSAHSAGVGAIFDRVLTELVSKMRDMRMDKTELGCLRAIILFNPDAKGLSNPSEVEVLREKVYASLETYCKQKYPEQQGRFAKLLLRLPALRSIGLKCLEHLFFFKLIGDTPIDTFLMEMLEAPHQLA

Row | SMILES | outcome | AC50
1 | COC(=O)CCC(F)(F)C(F)(F)C(F)(F)C(F)(F)F | inactive | 
2 | C#C[C@]1(O)CC[C@H]2[C@@H]3CCc4cc(OC)ccc4[C@H]3CC[C@@]21C | inactive | 
3 | FC(F)(F)C(F)(F)C(F)(F)C(F)(F)C(F)(F)C(F)(F)C(F)(F)C(F)(F)F | inactive | 
4 | OCC(F)(F)C(F)(F)C(F)(F)F | inactive | 
5 | O=C(O)C(F)(F)C(F)(F)C(F)(F)C(F)(F)C(F)(F)C(F)(F)C(F)(F)C(F)(F)C(F)(F)C(F)(F)C(F)(F)C(F)(F)C(F)(F)F | inactive | 
6 | O=C(O)C(F)(F)C(F)(F)C(F)(F)C(F)(F)C(F)(F)C(F)(F)C(F)(F)C(F)(F)Cl |  | 19.9 µM (active) and 20.5 µM (active)
7 | CCCCOCCOCCOC(=O)CCCCC(=O)OCCOCCOCCCC | inactive | 
8 | O=C(O)C(F)(OC(F)(F)C(F)(OC(F)(F)C(F)(F)C(F)(F)F)C(F)(F)F)C(F)(F)F (stereo not given) | inactive | 41.7 µM (active)
9 | C=C(C)C(=O)OCCC(F)(F)C(F)(F)C(F)(F)C(F)(F)C(F)(C(F)(F)F)C(F)(F)F | inactive | 
10 | CN(C)Cc1ccccc1O | inactive | 
11 | Nc1ccc([N+](=O)[O-])cc1O | inactive | 
12 | CCN(CC)c1ccc2c(C)cc(=O)oc2c1 |  | 26.5 µM (active)
13 | C1COCCN1 | inactive | 
14 | CC(C)(C)c1ccc(OC2CCCCC2O)cc1 (stereo not given) | inactive | 
15 | O=S(=O)(O)C(F)(F)C(F)(F)C(F)(F)C(F)(F)C(F)(F)C(F)(F)C(F)(F)F | inactive | 
16 | C=CC(=O)OCC(F)(F)C(F)(F)C(F)(F)C(F)(F)C(F)(F)C(F)(F)C(F)(F)F | inactive | 
17 | N=C(N)C(F)(F)C(F)(F)C(F)(F)C(F)(F)C(F)(F)C(F)(F)C(F)(F)F | inactive | 
18 | FC(F)(F)C(F)(F)C(F)(F)C(F)(F)C(F)(F)CCI |  | 35.9 µM (active)
19 | CCO[Si](CCC(F)(F)C(F)(F)C(F)(F)C(F)(F)C(F)(F)C(F)(F)F)(OCC)OCC | inactive | 

Row | SMILES | outcome | AC50
20 | O=C(O)C(F)(F)C(F)(F)C(F)(F)C(F)(F)C(F)(F)C(F)(F)C(F)(F)C(F)(F)C(F)(F)C(F)F |  | 66 µM (active)
21 | CC(CCl)OP(=O)(OC(C)CCl)OC(C)CCl (stereo not given) | inactive | 
22 | CCc1c(Br)c(Br)c(Br)c(Br)c1Br |  | 5.94 µM (active)
23 | CCCCCC=O | inactive | 
24 | C=CC(=O)OCC(F)(F)C(F)(F)C(F)(F)C(F)(F)COC(=O)C=C |  | 1.1 µM (active)
25 | Nc1cc(Cl)c(N)c(Cl)c1 | inactive | 
26 | FC(F)(F)C(F)(F)C(F)(F)N(C(F)(F)C(F)(F)C(F)(F)F)C(F)(F)C(F)(F)C(F)(F)F | inactive | 
27 | OCCCC(F)(F)C(F)(F)C(F)(F)C(F)(F)C(F)(F)C(F)(F)C(F)(F)F |  | 6.49 µM (active) and 7.94 µM (active)
28 | FC(F)(I)C(F)(F)C(F)(F)C(F)(F)I | inactive | 
29 | OCC(F)(F)C(F)(F)C(F)(F)C(F)(F)C(F)(F)C(F)(F)F | inactive | 
30 | CCc1ccc(C(c2ccc(CC)cc2)C(Cl)Cl)cc1 | inactive | 
31 | C=C(C)C(=O)OCC(F)(F)C(F)(F)C(F)(F)C(F)(F)C(F)(F)C(F)(F)C(F)(F)F | inactive | 
32 | OC[C@@H](O)[C@@H](O)[C@H](O)[C@@H](O)CO | inactive | 35.1 µM (active)
33 | O[Si](c1ccccc1)(c1ccccc1)c1ccccc1 | inactive | 
34 | CC(=O)Nc1ccc(N=Nc2cc(C)ccc2O)cc1 | inactive | 
35 | C=CC(F)(F)C(F)(F)C(F)(F)C(F)(F)C(F)(F)C(F)(F)C(F)(F)C(F)(F)C=C | inactive | 
36 | CC(C)=CCCC(C)CCOC(=O)C(C)C (stereo not given) | inactive | 
37 | Cc1ccc(S(=O)(=O)OCC(F)(F)C(F)(F)C(F)(F)C(F)(F)C(F)(F)C(F)F)cc1 |  | 7.9 µM (active)
38 | CCCCCCCCCCCCCCCC[N+](C)(C)Cc1ccccc1 | inactive | 
